HSF1 inh: HSF1 inhibitors in luciferase reporter cells, primary screen, cell-based, NIH3T3, luminescence | hit rate 0.77% among 300,000 | NIH3T3-HGL HSE-luciferase, MG132-induced, luminescence 8 h; hits give low values | activity change, negative = inhibition, % at 7.5 µM (by protocol);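 active means more than half of replicate wells show activity change below -50%, luminescence cut by over half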;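 further: luciferase reports HSF-1 transcriptional activity via heat shock element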
DAX1 inh: DAX1 (NR0B1) inhibitors, primary screen, cell-based, HEK293, Gal4-DAX1, luciferase luminescence; Nuclear receptor subfamily 0 group B member 1 (Homo sapiens), P51843; HEK293 Gal4-DAX1 luciferase reporter; inhibition, % at 6.75 µM; hit rate 0.99% among 340,000;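 active means inhibition above the mean over all tested compounds plus 3 SD, cut at about 4.2% in these data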;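 further: inhibition shows as a rise in luminescence from relieved DAX1 repression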
Target sequence (P51843 207-470 limits assumed): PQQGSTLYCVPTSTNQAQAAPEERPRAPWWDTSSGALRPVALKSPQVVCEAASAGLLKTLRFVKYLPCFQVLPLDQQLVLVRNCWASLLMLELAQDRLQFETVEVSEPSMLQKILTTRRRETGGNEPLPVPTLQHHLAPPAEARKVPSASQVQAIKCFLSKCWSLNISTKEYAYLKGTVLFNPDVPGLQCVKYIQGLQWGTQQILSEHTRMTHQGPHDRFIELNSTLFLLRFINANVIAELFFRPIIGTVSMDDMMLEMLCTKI
GAA850 FXN act: FXN promoter activators, primary screen, cell-based, luciferase luminescence, HEK293 lucGAA850; activation, % at 6 µM; hit rate 0.56% among 360,000; HEK293 lucGAA850 FXN promoter luciferase reporter, 24 h; percent of 10 µM SAHA response;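 active means activation above the average of all compounds screened plus 3 SD, cutoff fixed separately per campaign, cut at about 7.5% in these data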
HSF-1 act: HSF-1 activators, primary screen, NIH3T3-HGL cells, MG132 stress, luminescence, single point; activation, % at 9 µM; AID 504408, 2011; hit rate 1.7% among 300,000; NIH3T3-HGL HSF-1 luciferase reporter, 8 h; 100% = twice DMSO control signal;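 active means mean replicate activation of at least 50% with a set share of replicates each reaching 50%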
AHR act: AHR activators, primary screen, cell-based, luminescence, luciferase reporter, human. Aryl hydrocarbon receptor (Homo sapiens), P35869. AHR-responsive luciferase reporter cells. activation, % at 5 µM. hit rate 2.5% among 320,000. AID 2796, 2010; in the data active means activation above about 47%
Each line names hits and unclear results; the compound was inactive in the other large screens. Sampled rows, rich in hits. Any-hit rate of the full collection: about 5.4%.

CC(=O)N/C(=C\c1ccc(F)cc1)C(=O)OCc1ccccc1	none
CC(CCc1ccccc1)NC(=S)NC(=O)c1ccco1 (stereo not given)	none
CC(C)=Cc1oc2ccc([N+](=O)[O-])cc2c1N1CC(C)OC(C)C1 (stereo not given)	none
FC(F)(F)c1ccc(Sc2nnc(-c3cccs3)n2CC2CCCO2)nc1 (stereo not given)	HSF-1 act 58
Cn1c(SCc2ccccc2F)nc2cccnc21	HSF-1 act 63
Cc1c(NC(=O)c2ccc(Cl)nc2)cccc1-c1nc2cccnc2s1	none
CC(Nc1ccc2ccccc2c1)C(=O)N/N=C/c1ccncc1 (stereo not given)	none (no result: HSF1 inh, HSF-1 act)
Cc1c(Cl)cccc1S(=O)(=O)Nc1ccnn1C	DAX1 inh 4.3
CCN(C(=O)/C=C/c1ccc2c(c1)OCO2)c1ccccc1	AHR act 70
Cc1sc(NC(=O)c2ccc(Br)s2)c(C(N)=O)c1C	HSF-1 act 61, AHR act 59
O=[N+]([O-])c1ccc(O)c(/C=N/n2cnnc2)c1	DAX1 inh 5.1
CCCN(Cc1nnc(-c2cccs2)o1)C(=O)CN1C(=O)NC2(CCCCC2C)C1=O (stereo not given)	none (no result: HSF1 inh, HSF-1 act)
Cc1cccc(CS(=O)(=O)Cc2ccc(C(=O)NCc3cccs3)o2)c1	HSF1 inh -71
Cc1c(NC(=O)COC(=O)c2ncc(Cl)c(Cl)c2Cl)c(=O)n(-c2ccccc2)n1C	none
CCOc1[nH]n(-c2ccc(Cl)cc2)c(=O)c1C=NCc1cccnc1	AHR act 56
CC(=O)c1ccc(NC(=S)N2CCN(CCN3C(=O)c4cccc5cccc(c45)C3=O)CC2)cc1	AHR act 122
CCN(C(=O)CN1C(=O)S/C(=C\C=C\c2ccccc2)C1=O)C1CCS(=O)(=O)C1 (stereo not given)	HSF-1 act 86
C=CCOc1ccc(/C=C/C(=O)OCC(=O)NCC2CCCCC2)cc1	HSF1 inh -68
Cc1cc(C(=O)O)cc(S(=O)(=O)NNC(=O)c2cccs2)c1C	none
CCCOc1ccc(CSCCNC(=S)Nc2ccccc2)cc1	AHR act 90
CSc1nc(-c2ccccc2)nc(N)c1C(C)=O	none (no result: DAX1 inh, GAA850 FXN act)
CCOC(=O)c1c(C)[nH]c(C)c1C=O	none
NS(=O)(=O)c1ccc(CCNC(=O)CNC(=O)c2ccc(Oc3ccccc3)cc2)cc1	none
Cc1ccnc(Sc2ccc([N+](=O)[O-])cc2[N+](=O)[O-])n1	HSF-1 act 131
CN(Cc1ccon1)C(=O)C1CCC(=O)N(CCc2ccc(Cl)cc2)C1 (stereo not given)	none (no result: AHR act)
CCOc1ccc(-n2ccn(CC(=O)NCCc3ccccc3)c(=O)c2=O)cc1	none (no result: AHR act)
CCOc1ccc(S(=O)(=O)N2CN(c3cccc(C(C)=O)c3)c3nc4ccccc4nc32)cc1	AHR act 56 (no result: HSF1 inh, HSF-1 act)
COc1ccc(/C=N/Nc2nc3ccccc3[nH]2)c(OC)c1OC	DAX1 inh 7.5, HSF-1 act 108, AHR act 51
COc1ccc(-c2csc(Nc3ccccc3)n2)cc1	none
COc1ccccc1N=Nc1ccc(N)c(C)c1	AHR act 60
Cn1c(CCN2CCCCC2)nc2cc(NS(=O)(=O)c3ccc(Cl)cc3)ccc21	HSF-1 act 62
CC(NCC(=O)NCCc1ccc(S(N)(=O)=O)cc1)c1ccc(F)cc1 (stereo not given)	HSF-1 act 52
COc1ccccc1NC(=O)CSCc1cc(=O)n2ccsc2n1	none
COc1ccc(-c2cc(=O)c3c(O)cc(O)cc3o2)cc1	none (no result: HSF1 inh, HSF-1 act)
CCCCc1cc(=O)oc2cc(C)cc(OCC(=O)N3C[C@H]4C[C@@H](C3)c3cccc(=O)n3C4)c12	DAX1 inh 7.0
CC(=O)c1ccc(-n2ccnc2)cc1	none
CCc1nnc(NC(=O)CCC(=O)NCCc2ccccc2)s1	none
Cc1ccc(CNCc2cc(Cl)ccc2O)cc1	none (no result: HSF1 inh, HSF-1 act)
Cc1ccc(N2CCN(CCc3nc4cc(NC(=O)c5ccco5)ccc4n3C)CC2)cc1	HSF-1 act 69

Source: PubChem BioAssay
